Compound activity as filed in PubChem BioAssay.
WRN helicase inh – blocks human WRN helicase; Q14191; WRN helicase unwinding, fluorescent forked duplex, kinetic; Potency, µM (series often up to 114 µM), most hits filed as inhibitors; 360,000 tested, 0.46% active; AID 651768; further: nearly all actives have a fitted effect of over 55% in size
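Enzyme (20 nM final) and test compound sit together 15 min at room temperature before substrate addition. Substrate is a single-forked duplex oligonucleotide (100 nM) labelled with fluorophore and quencher, with 2 mM ATP; helicase unwinding raises red fluorescence, read kinetically.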
FEN1 inhibitor – blocks human flap endonuclease 1 | P39748 | Recombinant FEN1 flap cleavage, fluorescence, 15 min | Potency, µM (top dose mostly 114 µM), most hits filed as inhibitors | 390,000 tested, 0.35% active | AID 588795; further: nearly all actives have a fitted effect of over 65% in size
Target sequence (P39748 whole entry, looked up): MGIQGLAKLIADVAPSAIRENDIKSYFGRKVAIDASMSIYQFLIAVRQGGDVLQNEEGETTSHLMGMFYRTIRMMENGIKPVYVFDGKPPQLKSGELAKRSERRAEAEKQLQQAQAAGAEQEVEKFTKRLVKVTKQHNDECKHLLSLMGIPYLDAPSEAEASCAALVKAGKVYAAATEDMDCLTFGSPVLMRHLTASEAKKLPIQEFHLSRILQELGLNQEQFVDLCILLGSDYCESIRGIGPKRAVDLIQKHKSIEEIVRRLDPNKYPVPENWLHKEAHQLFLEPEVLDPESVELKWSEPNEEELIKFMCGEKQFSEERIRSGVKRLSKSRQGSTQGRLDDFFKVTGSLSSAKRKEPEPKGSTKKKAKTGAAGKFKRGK
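In this screen, 50 nM flap DNA substrate was added to 10 nM FEN1 pretreated with compound for 15 min at room temperature; cleavage was followed with reads at 0 and 15 min, and Hill fitting gave concentration–response parameters.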
Pol kappa inh – inhibitors of human DNA polymerase kappa | AID 588579 | purified Pol kappa, fluorescent DNA synthesis assay, 10 min | Potency, µM (doses to about 107 µM), hits mostly inhibitors | Q9UBT6 | 400,000 tested, 0.53% active
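Here, compound and 10 nM enzyme are combined for 15 min at room temperature; adding 50 nM substrate (final) starts DNA synthesis, tracked by fluorescence at 0 and 10 min against buffer-only wells.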
Pol beta inh – blocks human DNA polymerase beta activity; 340,000 tested, 1.3% active; AID 485314; P06746; Potency, µM (titrated, usually from 114 µM), most hits filed as inhibitors; Pol beta primer extension/strand displacement, fluorescence kinetic
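Preincubation: enzyme (10 nM) with compound, 15 min, RT. Reaction: substrate added to 50 nM final. Reads: 0 and 10 min. Analysis: normalized, Hill fit.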
POLI inh – DNA polymerase iota (human) inhibition; 390,000 tested, 1% active; Pol iota fluorescent replication assay, 10 min; Potency, µM (top dose mostly 115 µM), hits mostly inhibitors; Q9UNA4; AID 588590
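Fluorescent replication assay read twice, at 0 min and 10 min after adding 50 nM (final) substrate. Enzyme (10 nM) and compounds were first incubated 15 min at room temperature; enzyme-free buffer wells were negative controls.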
Pol eta inh – DNA polymerase eta (human) inhibition; recombinant Pol eta, fluorescent DNA replication assay; Q9Y253; AID 588591; Potency, µM (highest dose often 114 µM), most hits filed as inhibitors; 390,000 tested, 1.2% active
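Pol eta (10 nM) was preincubated with compounds for 15 min at room temperature, after which fluorescent replication substrate (50 nM final) was added to start the reaction. Fluorescence was read kinetically at 0 and 10 min.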
Large screens that a line does not name were inactive; ! = not active in a repeat. Compounds with a hit are over-represented: about 2.4% of the library has one in this group of screens. The call rests on the fitted dose curve; in most records, active means well fitted curve in the direction sought with a large enough effect; inconclusive means small, poorly fitted or top-dose-only effect, or another doubt; inactive means no such curve, though single readings can be large; an effect the other way counts as inactive or inconclusive.

O=c1c2ccccc2nc2n1CCC2	WRN helicase inh 22µM, FEN1 inhibitor inconclusive, POLI inh 50µM, Pol eta inh inconclusive
COc1cc(OC)c(N(C)C(=O)c2sc3nc4n(c(=O)c3c2C)CCCC4)cc1Cl	Pol beta inh 89µM (no result: WRN helicase inh)
Cc1ccc(CNC(=O)CCCN2C(=O)c3cccnc3Oc3ccc(Cl)cc32)cc1	none (no result: WRN helicase inh)
CN(c1ccccc1)S(=O)(=O)c1ccc2[nH]c(=O)oc2c1	Pol beta inh 50.1µM, POLI inh 11.2µM, Pol eta inh 31.6µM
COc1cc(N(C)C)cc(CN(C)CCc2ccc([N+](=O)[O-])cc2)c1O	Pol kappa inh 2.99µM (no result: WRN helicase inh, FEN1 inhibitor, Pol beta inh, POLI inh, Pol eta inh)
O=C(COc1ccc(F)cc1)Nc1ccc(C(=O)OCc2cc(=O)n3nc(C4CC4)sc3n2)cc1	none (no result: WRN helicase inh)
CC(C)(C)c1ccc(OCCSc2nc(-c3cccs3)nc3cc(=O)[nH]n23)cc1	Pol kappa inh inconclusive, Pol beta inh 32µM, Pol eta inh inconclusive (no result: WRN helicase inh)
CN(C)[C@H]1C(=O)C(C(=O)NCN2CCCC2)=C(O)[C@]2(O)C(=O)C3=C(O)c4c(O)cccc4[C@](C)(O)[C@H]3C[C@H]12	Pol kappa inh 3.77µM (no result: WRN helicase inh, FEN1 inhibitor, Pol beta inh, POLI inh, Pol eta inh)
CSc1nc(=S)c2[nH]c(=S)[nH]c2[nH]1	WRN helicase inh 50µM, POLI inh 14µM
Cn1nnnc1SCC(=O)Nc1nc2c(s1)CCCC2	none
O=C(CCCOc1ccc(Cl)cc1Cl)Nc1ccccc1C(=O)O	none
COc1ccc(Cl)cc1NC(=O)C1Cc2ccccc2CN1S(C)(=O)=O (stereo unspecified)	Pol beta inh inconclusive, POLI inh 56.2µM, Pol eta inh inconclusive
Cc1ccc(C(=O)N/C(=C\c2ccc(Cl)cc2)C(=O)NC2CCCCC2)cc1	none (no result: WRN helicase inh)
COc1ccccc1NC(=O)CCc1nc2sc3c(c2c(=O)[nH]1)CCCC3	Pol kappa inh inconclusive, POLI inh 25.1µM, Pol eta inh 50.1µM (no result: Pol beta inh)
CC(=O)Nc1cccc(C(=O)/C=C/c2ccc(N(C)C)cc2)c1	WRN helicase inh inconclusive, FEN1 inhibitor inconclusive, Pol kappa inh inconclusive, Pol beta inh 50µM, POLI inh 22µM, Pol eta inh inconclusive
CC(C)(C)c1ccc(-c2nc(SCCOc3ccc(Cl)cc3)n3[nH]c(=O)cc3n2)cc1	Pol beta inh inconclusive, Pol eta inh 50µM (no result: WRN helicase inh)
CCn1c(CSc2ncn[nH]2)nc2cc(C(=O)O)ccc21	none
C#CCOCCOCCOCCNc1nc(N2CCN(C(=O)CCCCCCCCCCNC(=O)Cn3cc(C[C@@H](C)O)nn3)CC2)nc(N2CCN(C(=O)CCCCCCCCCCNC(=O)[C@H](CCCN=C(N)N)n3cc(C[C@@H](C)CC)nn3)CC2)n1	WRN helicase inh inconclusive, FEN1 inhibitor 89µM, Pol eta inh inconclusive (no result: Pol beta inh)
CCc1nnc(SCc2cccc(Cl)c2)c2cc3sccc3n12	none (no result: WRN helicase inh, Pol eta inh)
Cc1cc(C)cc(N2C(=O)CS(=O)(=O)C23C(=O)N(Cc2ccc(F)cc2)c2ccc(C)cc23)c1 (stereo unspecified)	none (no result: WRN helicase inh)
COc1cc(OC)c(NC(=O)c2cnn(-c3ccccc3)c2-n2cccc2)cc1Cl	Pol beta inh 50.1µM, POLI inh inconclusive (no result: WRN helicase inh)
C[N+]1(C)CCC(=C2c3ccccc3CC(=O)c3sccc32)CC1	Pol beta inh 7.94µM, POLI inh 15.8µM
CCCCOc1ccc(Nc2cc(Cl)ccc2C(=O)O)cn1	Pol beta inh 40µM
O=[N+]([O-])c1ccc2nc(-c3ccc(Cl)cc3)[nH]c2c1	FEN1 inhibitor inconclusive, Pol eta inh inconclusive
Cc1cccc(C)c1NC(=O)CSCC(=O)c1ccc(O)c(O)c1	WRN helicase inh inconclusive, POLI inh 20µM, Pol eta inh inconclusive
N#CC1=C(N)n2c(s/c(=C\c3cccs3)c2=O)=C(C#N)C1c1cccs1 (stereo unspecified)	FEN1 inhibitor inconclusive, Pol kappa inh inconclusive, Pol beta inh inconclusive, POLI inh inconclusive, Pol eta inh 45µM
CCOc1cccc(CNn2cnnc2)c1OCc1ccccc1Cl	none
O=C(O)c1cc(-c2ccc(/C=N/N3C(=O)C4C5C=CC(C6CC56)C4C3=O)o2)ccc1Cl (stereo unspecified)	Pol beta inh 40µM, Pol eta inh inconclusive
O=C(CCc1nc2sc3c(c2c(=O)[nH]1)CCCC3)N1CCN(c2ccccc2)CC1	Pol kappa inh inconclusive, POLI inh 44.7µM, Pol eta inh 79.4µM (no result: Pol beta inh)
CCOc1ccc(NS(=O)(=O)c2ccc3[nH]cc(C(=O)N(C)Cc4ccccc4)c(=O)c3c2)cc1	POLI inh inconclusive (no result: WRN helicase inh)
Cc1ccc(NC2=C(NCCO)C(=O)c3ccccc3C2=O)cc1	POLI inh 20µM
COc1cc(Cl)c(C)cc1NC(=O)c1ccccc1NC(=O)CN1CCOCC1	Pol kappa inh inconclusive, Pol beta inh inconclusive, POLI inh inconclusive, Pol eta inh 79µM
CCN1CCN(Cc2ccc(NC(=O)c3ccc(C)c(NC(=O)c4ccno4)c3)cc2C(F)(F)F)CC1	none
O=C1C2C3C=CC(C4CC34)C2C(=O)N1/N=C/c1ccc(-c2ccc(F)cc2[N+](=O)[O-])o1 (stereo unspecified)	none
Cc1cccc(C)c1NC(=O)/C(C#N)=C/c1ccc(-c2ccc(C(=O)O)cc2)o1	Pol kappa inh inconclusive, Pol beta inh inconclusive, Pol eta inh 50µM
Oc1ccc(Br)cc1C1C=C(c2ccc3c(c2)OCO3)NC(c2ccc(Br)cc2)N1 (stereo unspecified)	POLI inh inconclusive (no result: WRN helicase inh, Pol beta inh, Pol eta inh)
COc1ccccc1-n1c(SCC(=O)Nc2ccccc2C)nc(O)cc1=O	POLI inh 56.2µM
Cc1ccc(CCNC(=O)c2ccc3c(c2)N(Cc2cccc(Cl)c2)C(=O)c2ccccc2S3(=O)=O)cc1	none (no result: WRN helicase inh)
COc1ccccc1CN1CCCC2(CCN(C(=O)c3c(C)noc3C)CC2)C1	none (no result: WRN helicase inh, FEN1 inhibitor, Pol beta inh, POLI inh, Pol eta inh)
CCOc1ccc(CCNC(=O)c2cccc(-n3c(C)nc4cccnc43)c2C)cc1	none (no result: WRN helicase inh)
COc1ccc(-c2ccc(/C=N/N3C(=O)C4C5C=CC(C6CC56)C4C3=O)o2)c([N+](=O)[O-])c1 (stereo unspecified)	Pol beta inh inconclusive, Pol eta inh inconclusive
CSc1nn(CC(=O)Nc2cc(C)ccc2C)c(N)c1S(=O)(=O)c1ccccc1	none (no result: WRN helicase inh)
c1coc(-c2ccc3nncn3c2)c1	WRN helicase inh 18µM (no result: FEN1 inhibitor, Pol kappa inh, Pol beta inh, POLI inh, Pol eta inh)
COc1ccc(NC(=S)NC(=O)/C=C/c2ccco2)c(OC)c1	none
COc1cc(/C=C2\SC(N)=NC2=O)ccc1OCC(=O)Nc1ccc(C)cc1	Pol beta inh 3.5µM, POLI inh 79µM, Pol eta inh inconclusive
O=C(Nc1nc(-c2ccccn2)cs1)C1CC(=O)N(c2ccc3c(c2)OCCO3)C1 (stereo unspecified)	Pol kappa inh inconclusive, Pol beta inh 13µM, POLI inh 20µM, Pol eta inh inconclusive
